The list is not random: actives were taken first. Their share in the collection is about 0.91%.
APE1 inh – APE1 (human) endonuclease inhibition. Potency, µM (top dose mostly 65.8 µM), usual class: inhibitors. AID 2517. hit rate 0.35% among 350,000. recombinant APE1, TAMRA/BHQ-2 abasic DNA cleavage fluorescence. P27695; further: nearly all actives have a fitted effect of over 55% in size
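APE1 at 0.75 nM preincubated 15 min at room temperature with compound. Reaction then started with 50 nM double-stranded THF-abasic substrate labelled with TAMRA/BHQ-2, and 525/598 nm fluorescence read kinetically. Activity taken as third-minus-first read difference, normalized to DMSO and NSC13755 controls.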
TRb SRC2 PPI – inhibitors of human thyroid hormone receptor beta-SRC2 interaction. P10828. TRbeta-SRC2 peptide binding, fluorescence polarization; receptor liganded with 1 µM T3. Potency, µM (titrated, usually from 106 µM), most hits filed as inhibitors. hit rate 0.065% among 280,000; further: nearly all actives have a fitted effect of over 50% in size
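Quantitative HTS by FP: 0.6 uM TRb LBD, 20 nM labeled SRC2 20-mer, 1 uM T3, 5% DMSO; 5 hr ambient incubation; % activity per concentration and potencies from concentration series.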
WRN helicase inh – WRN helicase (human) inhibition; hit rate 0.46% among 360,000; Q14191; Potency, µM (series often up to 114 µM), most hits filed as inhibitors; WRN helicase unwinding, fluorescent forked duplex, kinetic; AID 651768; further: nearly all actives have a fitted effect of over 55% in size
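Kinetic red-fluorescence monitoring (525/598 nm) tracks WRN helicase activity after 100 nM fluorophore-quencher forked duplex and 2 mM ATP are added to 20 nM enzyme pretreated 15 min at room temperature with compound.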
TR SRC2 fluor cs – counter-screen for TRb-SRC2 inhibitors: fluorescence interference. hit rate 0.29% among 280,000. TRb/SRC2 Texas Red total fluorescence interference. Potency, µM (series often up to 106 µM); active means well fitted curve in either direction with a large enough effect; inconclusive means small, poorly fitted or top-dose-only effect
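Human TRb ligand-binding domain at 0.6 uM with 20 nM Texas Red SRC2 peptide in Tris buffer containing 1 uM T3 and 5% DMSO, incubated with compound 5 h at ambient temperature. Total fluorescence (555/632 nm) calculated as parallel + 2 × perpendicular.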
BLM inh – inhibitors of human Bloom syndrome helicase BLM; hit rate 0.2% among 350,000; AID 2528; recombinant BLM DNA unwinding, fluorescence dequenching; Potency, µM (series often up to 56.1 µM), hits mostly inhibitors; P54132; further: nearly all actives have a fitted effect of over 35% in size
RECQ1 inh – RECQ1 (human) helicase inhibition; RECQ1 DNA unwinding, red fluorescence kinetic read; Potency, µM (highest dose often 57.3 µM), actives largely listed as inhibitors; hit rate 0.54% among 240,000; P46063; further: nearly all actives have a fitted effect of over 30% in size
Target sequence (P46063 whole entry, looked up): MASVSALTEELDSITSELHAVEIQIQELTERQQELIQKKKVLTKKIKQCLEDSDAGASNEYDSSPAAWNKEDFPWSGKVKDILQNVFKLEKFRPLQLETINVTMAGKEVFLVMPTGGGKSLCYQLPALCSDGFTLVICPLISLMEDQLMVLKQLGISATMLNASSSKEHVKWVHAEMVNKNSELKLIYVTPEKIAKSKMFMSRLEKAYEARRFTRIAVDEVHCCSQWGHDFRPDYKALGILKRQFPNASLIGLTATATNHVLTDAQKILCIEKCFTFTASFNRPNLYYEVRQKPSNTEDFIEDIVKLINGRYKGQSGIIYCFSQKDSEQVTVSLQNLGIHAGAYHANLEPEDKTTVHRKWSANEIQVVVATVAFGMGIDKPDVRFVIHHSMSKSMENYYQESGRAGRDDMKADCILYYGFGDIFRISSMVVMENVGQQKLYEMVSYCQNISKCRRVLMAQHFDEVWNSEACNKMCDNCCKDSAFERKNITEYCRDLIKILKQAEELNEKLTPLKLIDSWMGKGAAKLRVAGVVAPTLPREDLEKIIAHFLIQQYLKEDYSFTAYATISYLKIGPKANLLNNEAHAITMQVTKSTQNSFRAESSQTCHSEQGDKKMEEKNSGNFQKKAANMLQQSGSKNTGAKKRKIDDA
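50 nM RECQ1T1 preincubated 15 min with compound in Tris pH 8.0 buffer with MgCl2, DTT, Tween-20 and 2.5 ug/ml poly(dI-dC); started with 200 nM TAMRA/BHQ-2 forked duplex and 2 mM ATP. Unwinding read as fluorescence (525/598 nm), two reads 2 h apart.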
Hits are given with their value; 0 = inactive; ? = inconclusive; - = not tested or not shown; [ ] = remark or other dose. Unless noted, the call rests on the fitted dose curve; in most records, active means well fitted curve in the direction sought with a large enough effect; inconclusive means small, poorly fitted or top-dose-only effect, or another doubt; inactive means no such curve, though single readings can be large; an effect the other way counts as inactive or inconclusive.

SMILES | APE1 inh | TRb SRC2 PPI | WRN helicase inh | TR SRC2 fluor cs | BLM inh | RECQ1 inh
Cc1noc(C)c1-c1ccc2ncnc(NCc3ccc(Br)cc3)c2c1 | ? | 0 | - | 0 | 0 | 0
CC(C)(C)OC(=O)NCCOCCOCCOc1ccc(-c2no[n+]([O-])c2C#N)cc1 | 0 | - | - | - | - | -
O=C(Nc1nc(-c2ccco2)c(-c2ccco2)s1)C1CCC1 | ? | 0 | ? | 0 | 0 | 0
COc1ccc(C(=O)CSc2nnc(-c3ccco3)n2C)cc1 | 0 | 0 | 0 | 0 | 0 | 0
O=C(/C=C/c1ccco1)Nc1cccnc1Cl | ? | 0 | 0 | 0 | 0 | ?
CCOc1ccccc1NC(=O)CN(CCc1ccccc1)S(=O)(=O)c1ccc(C)cc1 | - | 0 | - | 0.032µM[quencher] | 0 | -
CSC1=NSC2=NC(=O)/C(=C/c3coc4ccc(O)cc4c3=O)C(=N)N12 | ? | 0 | 45µM | 0 | 0 | 0
COc1ccc(C)cc1Nc1nc(N)c2cc(OC)c(OC)cc2n1 | 0 | 0 | ? | 0 | 20µM | -
O=C(N/N=C/c1ccc([N+](=O)[O-])o1)c1cc2c(ccc3ccccc32)o1 | 0 | 0 | 0[11.6 µM] | 0 | 7.9µM | 0
Cn1c(N)c(C(=O)COC(=O)c2cc(-c3ccccc3)nc3ccccc23)c(=O)n(Cc2ccccc2)c1=O | 0 | 0 | 0 | 0 | 0 | 0
O=C(c1ccc2nc(-c3ccco3)c(-c3ccco3)nc2c1)N1CCN(c2ccccc2)CC1 | 0 | 0 | 0 | 0 | 0 | 0
CC(OC(=O)c1cccc(O)c1)C(=O)N(C)Cc1ccccc1 (stereo unspecified) | 0 | - | 0 | - | - | -
COc1ccccc1-c1cc(-c2ccc(O)cc2)nc(N)c1C#N | 27µM | - | 0 | - | 32µM | -
CCCCCNc1oc(-c2cccc3ccccc23)nc1C#N | 0 | - | - | - | - | -
O=c1cc2oc3cc(O)c(O)cc3c(-c3ccccc3O)c-2cc1O | 0.89µM | 18µM | 0 | 40µM[fluorescent] | 6.3µM | 3.5µM
CC(=O)Nc1ccc2nc3c(=O)n(C)c(=O)n(C)c3nc2c1 | 0 | 0 | 10µM | 0 | 0 | 0
O=C1NC(=Nc2ccc(O)cc2)S/C1=C/c1ccco1 | ? | 0 | 0 | 0 | 0 | 0
CCCCCCCCCCCCCCCC(=O)C1=C(O)C(CO)OC1=O (stereo unspecified) | ? | 0 | - | 0 | - | 35µM
CCOC(=O)C1=C(Cc2ccc(OC)cc2)C(=O)c2ccccc2C1=O | ? | 0 | 50.1µM | 0 | 0 | 0
Cc1cccc(N=C2NC(=O)S/C2=C\c2ccco2)c1 | ? | 0 | 0 | 0 | 0 | 0
CCc1ccc(S(=O)(=O)/N=C2\C=C(Nc3cccc(C(=O)O)c3)C(=O)c3ccccc32)cc1 | 0 | - | ? | - | 25µM | -
O=C(CS(=O)(=O)c1cccc2nsnc12)NCc1ccccc1 | - | 0 | - | 0 | 0 | -
CC(/C=C/C=C(\C)C(=O)O[C@@H]1O[C@H](CO[C@@H]2O[C@H](CO)[C@@H](O)[C@H](O)[C@H]2O)[C@@H](O)[C@H](O)[C@H]1O)=C\C=C\C=C(C)\C=C\C=C(/C)C(=O)O[C@@H]1O[C@H](CO[C@@H]2O[C@H](CO)[C@@H](O)[C@H](O)[C@H]2O)[C@@H](O)[C@H](O)[C@H]1O | - | 0 | - | 0 | 0 | -
O=C1C(=O)c2ncccc2-c2cccnc21 | - | ? | - | 0 | 16µM | -
Cc1cc(Cl)ccc1Oc1ccc(C(N)=O)cc1[N+](=O)[O-] | 0 | 0 | 0 | 0 | 0 | 0
SMILES | APE1 inh | TRb SRC2 PPI | WRN helicase inh | TR SRC2 fluor cs | BLM inh | RECQ1 inh
COc1ccc2c(c1)CCc1c(C(=O)Nc3c(C)nn(Cc4c(Cl)cccc4Cl)c3C)noc1-2 | - | 0 | - | 0.0794µM[quencher] | 0 | -
CCc1ccc(NC(=O)c2sc3nc(C)c(Cl)c(C)c3c2NC(=O)c2ccccc2OC)cc1 | - | 0 | - | 10µM[quencher] | 0 | -
Cc1ccc(/C=C2\SC(=S)N(/N=C/c3cc([N+](=O)[O-])ccc3O)C2=O)o1 | ? | 0 | 35µM | 0 | ? | 0
Oc1ccc(/C=N/N2CCCCC2)c(O)c1O | 0 | - | ? | - | 0 | -
C/C(=N\NC(=O)C1CC1)c1ccc(OC(F)F)cc1 | 0 | - | 0 | - | 0 | -
C=C(C)C(=O)Oc1ccc(N=Nc2ccc(C)cc2)ccc1=O | - | - | 40µM | - | - | -
O=C(N/N=C/c1cc(Br)c(O)c(Br)c1)c1cc2c(ccc3ccccc32)o1 | ? | - | 35µM | - | ? | -
COc1cc(/C=C/c2nnc3c4ccccc4ncn23)cc(OC)c1OC | 0 | 0 | 56µM | 0 | 0 | 0
Cc1ccc(N=Nc2c(O)ccc3ccccc23)c(C)c1 | - | 40µM | - | 45µM[fluorescent] | - | -
CN=c1scc(C)n1/N=C/c1cc(Br)c(O)c(OC)c1 | 0 | 0 | 0 | 0 | 0 | 0
CCN1CCCc2cc(CN(CCN3CCOCC3)C(=S)Nc3ccc(OC)cc3)ccc21 | 6.3µM | 0 | 0 | 0 | 0 | 0
COc1ccc(F)cc1S(=O)(=O)Nc1cccc(-c2ccc(N3CCC(C)CC3)nn2)c1 | - | 0 | - | 6.3µM[quencher] | 0 | -
Fc1ccc(-c2noc3ncnc(N4CCN(c5ccccc5)CC4)c23)cc1 | - | 0 | - | 0 | 0 | -
CC1CCN(C(=O)CSc2nc3c(c(=O)n2C)SC(C)C3)CC1 (stereo unspecified) | 0 | - | 0 | - | 0 | -
O=C(/C=C/c1ccccc1)/C=C/c1ccccc1 | 0 | 0 | ? | 0 | 0 | 14µM
COc1ccc(CN2CCC(=O)N([C@H](CO)CC(C)C)CC2)cc1OC | 0 | - | 0 | - | 0 | -
C=CCNC(=O)c1ccc([N+](=O)[O-])c(Cl)c1 | 0 | 0 | 0 | 0 | 0 | 0
CCc1ccc(NC(=O)CC2C(=O)NCCN2C(=O)c2ccccc2OC)cc1 (stereo unspecified) | 0 | 0 | 0 | 8.9µM[quencher] | 0 | -
O=c1cc(-c2ccccc2O)oc2cc(O)ccc12 | 0 | 0 | - | 0 | 0 | 0
N#C/C(=C\c1coc2ccccc2c1=O)C(N)=S | 0 | 0 | 0 | 0 | 0 | 0
Cc1cc(O)c(C=Nc2cccc(Cl)c2)c(=O)o1 | 0 | ? | 0 | 44.7µM[fluorescent] | 0 | 0
O=C(CSc1nnc(-c2ccco2)n1CC1CCCO1)c1ccc(F)cc1 (stereo unspecified) | 0 | 0 | 79µM | 0 | 0 | 0
CC1CCc2nc3ccc(S(=O)(=O)N4CCC(C(=O)NCc5ccccc5Cl)CC4)cc3c(C(=O)O)c2C1 (stereo unspecified) | 0 | 0 | 0 | 20µM[quencher] | 0 | -

Assay outcomes (PubChem BioAssay)
